The values that follow come from publication PMC5540273 (PLoS ONE, 2017).

Some test systems named below: NEK11; NEK1; NEK2; NEK3; NEK4; NEK5; NEK6; NEK7; NEK9.
What all share (conditions): concentration: 1 μM,replicates: in singlicate; n = 1
In the next experiment the test system is T1, NIK.
T1 construct: gene MAP3K14

The structures appear in SMILES notation.
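Further: KINOMEscan kinase panel screen.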

Regarding `Cn1ccc2ncnc(Oc3ccc(NC(=O)Nc4cc(C(C)(C)C)on4)c(Cl)c3)c21`, the “%Inh” value was found to be 0% with NEK11; 0% in the experiment on NEK1; 17% in the experiment on NEK2; 21% in the experiment with NEK3; 3% with NEK4; 0% in the experiment with NEK5. In addition, the “%Inh” value was 0% with NEK6, 0% in the experiment with NEK7, 3% with NEK9 and 0% with NIK.

On to `COc1cc2c(Nc3ccc(NC(=O)c4ccccc4)cc3)ncnc2cc1OCCCN1CCOCC1` [GSK301329], for which the “%Inh” value in the experiment with NEK11 is 0%; with NEK1 it was 0%; with NEK2 it was 0%; with NEK3 it was 0%; in the experiment on NEK4 it was 22%; in the experiment on NEK5, 0%. For the same compound, the “%Inh” value is given as 0% in the experiment on NEK6, 0% with NEK7, 13% in the experiment with NEK9 and 9% in the experiment on NIK.

Turning to `O=C(Nc1cccc(C(F)(F)F)c1)c1cccc(Oc2ccc3nccn3n2)c1`, the “%Inh” value was 52% in the experiment on NEK11; 0% in the experiment with NEK1; 0% in the experiment with NEK2; 17% in the experiment on NEK3; 0% in the experiment with NEK4; 12% in the experiment with NEK5. Besides, the “%Inh” value is listed as 2% in the experiment with NEK6, 0% in the experiment on NEK7, 0% in the experiment on NEK9 and 36% with NIK.

Consider `COc1cc2nccc(Nc3ccc(Oc4ccccc4)cc3)c2cc1OC.Cl` [GI261656], for which the “%Inh” value in the experiment with NEK11, in the experiment with NEK1, in the experiment on NEK2, in the experiment on NEK3, in the experiment on NEK4 and with NEK5 was 0% each time. Moreover, the “%Inh” value with NEK6 came out at 0%; in the experiment on NEK7, 0%; with NEK9, 2%; in the experiment on NIK, 0%.

As for `CN1CCN(CCNc2nc3cc(Oc4ccc(NC(=O)Nc5cc(C(F)(F)F)ccc5F)cc4)ccc3[nH]2)CC1.Cl.Cl` [GW768504], the “%Inh” value in the experiment on NEK11 is 0%; in the experiment with NEK1, 0%; in the experiment with NEK2, 0%; in the experiment on NEK3, 20%; with NEK4, 0%; in the experiment with NEK5, 1%. Further, the “%Inh” value in the experiment on NEK6, with NEK7, with NEK9 and in the experiment on NIK was 0% in each case.

Consider `Cc1ccc(Nc2ccnc(Nc3ccc4c(c3)CS(=O)(=O)C4)n2)cc1O.Cl` [GW579362], for which the “%Inh” value with NEK11 is given as 5%; in the experiment on NEK1, 31%; with NEK2, 17%; with NEK3, 46%; with NEK4, 3%; in the experiment on NEK5, 70%. Besides, the “%Inh” value is 0% in the experiment with NEK6, 23% in the experiment with NEK7, 27% in the experiment with NEK9 and 27% in the experiment on NIK.

As for `Cn1ccc2ncnc(Oc3ccc(NC(=O)Nc4cccc(C(F)(F)F)c4)c(Cl)c3)c21`, the “%Inh” value is reported as 0% in the experiment on NEK11; 0% with NEK1; 0% in the experiment with NEK2; 9% in the experiment on NEK3; 0% in the experiment on NEK4; 0% in the experiment on NEK5. The “%Inh” value in the experiment with NEK6 worked out at 9%; in the experiment on NEK7, 0%; in the experiment with NEK9, 0%; in the experiment with NIK it was 7%.
